a7 integrin act – activators of alpha7 integrin expression for muscular dystrophy; alpha7betagal myoblasts, beta-gal FDG fluorescence, 48 h; Potency, µM (series often up to 38.3 µM), actives largely listed as activators; 350,000 compounds, 0.064% hits; AID 624291; also: nearly all actives have a fitted effect of over 60% in size
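alpha7betagal+/- myoblasts (passage 13, 250/well) treated 48 h at 37C with compounds at 1:260 dilution of DMSO stock. Lysed, then beta-galactosidase activity read as FDG fluorescence (ex 480/em 540) after 30 min, with pre-read for autofluorescence.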
Gal4-VP16 FLuc – inhibits Gal4-VP16 luciferase reporter, ROR gamma counter-screen. Drosophila S2 Gal4-VP16 UAS-luciferase, luminescence, 20 h. Potency, µM (doses to about 53.6 µM), usual class: inhibitors. 310,000 compounds, 3.5% hits;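 also: Gal4-VP16 expression switched on by copper sulfate through the metallothionein promoter; nearly all actives have a fitted effect of over 50% in size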
RORgamma inh – blocks mouse ROR gamma transcriptional activity; 310,000 compounds, 5.4% hits; Drosophila S2 Gal4-RORgamma UAS-luciferase reporter, 20 h; Potency, µM (series often up to 53.6 µM), actives largely listed as inhibitors; AID 2551; P51450; also: nearly all actives have a fitted effect of over 60% in size
Target sequence (P51450 whole entry, looked up, the tested form may be a part): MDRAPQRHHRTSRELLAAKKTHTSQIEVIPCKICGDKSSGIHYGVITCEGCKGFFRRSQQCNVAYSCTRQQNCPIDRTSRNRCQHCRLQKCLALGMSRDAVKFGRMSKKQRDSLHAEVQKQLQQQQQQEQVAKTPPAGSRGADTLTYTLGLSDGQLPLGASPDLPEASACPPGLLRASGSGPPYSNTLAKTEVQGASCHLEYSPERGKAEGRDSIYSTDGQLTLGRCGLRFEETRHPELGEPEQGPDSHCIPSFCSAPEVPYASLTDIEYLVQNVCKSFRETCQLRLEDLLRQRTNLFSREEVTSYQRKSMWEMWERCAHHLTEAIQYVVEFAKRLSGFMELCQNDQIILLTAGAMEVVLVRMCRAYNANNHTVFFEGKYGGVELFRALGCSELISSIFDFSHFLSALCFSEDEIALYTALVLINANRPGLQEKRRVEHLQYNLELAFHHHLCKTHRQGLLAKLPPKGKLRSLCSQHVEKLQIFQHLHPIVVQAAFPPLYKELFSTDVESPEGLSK
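Read-out: Photinus luciferase luminescence; inhibitors lower reporter signal. Insect Schneider cells with Gal4-ROR gamma fusion under metallothionein promoter, UAS reporter; 700 uM final copper sulfate induction, 20 hr, ambient temperature.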
BCR signal inh – blocks chronic active B-cell receptor signaling. ABC-DLBCL IkBa-CBG/CBR reporter, luminescence ratio, 4 h. Potency, µM (titrated, usually from 46.1 µM), usual class: inhibitors. 340,000 compounds, 0.05% hits. AID 493014; active = well fitted inhibition curve with a large enough effect in the signal ratio, with a control signal flat, not every such curve was filed as active; inconclusive = small, poorly fitted or top-dose-only effect, or effect the other way, or a change in a side signal; the % refers to the signal ratio
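Compounds up to 46 uM were incubated four hours with TMD8 cells whose green CBG68 luciferase is fused to IkappaBalpha; red CBR luminescence normalised the signal, and concentration-effect curves were fitted to fusion, red and ratio data.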
uPA generation – blocks generation of uPA at the cell surface. cell surface uPA generation assay, qHTS. 330,000 compounds, 0.31% hits. AID 540303. Potency, µM (series often up to 38.3 µM), most hits filed as inhibitors; active = well fitted inhibition curve with a large enough effect; inconclusive = small, poorly fitted or top-dose-only effect; inactive = no such curve, though single readings can be large or run the other way; tested in mouse RAW 264.7 cells; also: nearly all actives have a fitted effect of over 55% in size
Mito fusion yeast – inhibitors of mitochondrial division or activators of mitochondrial fusion | 320,000 compounds, 0.23% hits | S. cerevisiae fusion-defective mutant growth rescue, CellTiterGlo 48 h | Potency, µM (series often up to 46.1 µM), usual class: activators; also: nearly all actives have a fitted effect of over 45% in size
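Read-out: ATP-based luminescence (CellTiterGlo, 10 min ambient) reporting growth of fusion-defective ts yeast after 48 hours at 37C on glycerol/ethanol YPEG medium in the presence of compound.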
Each line names hits and unclear results; the compound was inactive in the other large screens. Hits are enriched below; roughly 5.5% of the tested compounds scored in any of these assays. Unless noted, calls follow the shape of the dose curve; as a rule, active = well fitted curve in the direction sought with a large enough effect; inconclusive = small, poorly fitted or top-dose-only effect, or another doubt; inactive = no such curve, though single readings can be large; an effect the other way counts as inactive or inconclusive.

CNC(=O)COC(=O)c1ccc2c(c1)S(=O)(=O)c1ccccc1C2=O	none
CCC(NC(=O)c1ccccc1NC(=O)c1ccc(OC)cc1)C(=O)N1CCCC1 (centres undefined)	none
C=CCNC(=S)NNC(=O)c1csc(C)c1C	Gal4-VP16 FLuc 7.9µM, RORgamma inh inconclusive
CN(Cc1ccccn1)Cc1cn(Cc2ccccc2)nc1-c1ccc2c(c1)OCO2	none
CCN(CC(=O)NC(=O)NC1CCCCC1)Cc1nc2ccccc2c(=O)[nH]1	Gal4-VP16 FLuc 0.56µM, RORgamma inh 0.56µM
COc1ccc(Cl)cc1NC(=O)Cn1cnc2c1c(=O)n(C)c(=O)n2C	BCR signal inh inconclusive (no result: a7 integrin act, Gal4-VP16 FLuc, RORgamma inh, uPA generation)
CC(C)Cn1c(C(C)C)nc([N+](=O)[O-])c1Sc1ccc(Cl)cn1	BCR signal inh inconclusive
CCOc1ccc(C=NNC(=O)c2ccc(-n3cnnn3)cc2)cc1	none (no result: Gal4-VP16 FLuc, RORgamma inh, Mito fusion yeast)
CCOC(=O)C1=C(C)c2ccccc2N(C(=O)OC)C1(C)C(=O)OCC (centres undefined)	RORgamma inh inconclusive, BCR signal inh 18µM, uPA generation inconclusive (no result: Mito fusion yeast)
FC(F)(F)c1cccc(NC(=S)NC2CCCC2)c1	Gal4-VP16 FLuc 8.91µM, RORgamma inh 5.01µM, Mito fusion yeast inconclusive
Cn1c(=O)c2c(nc(Br)n2C/C=N/NC(N)=S)n(C)c1=O	RORgamma inh 5µM, BCR signal inh inconclusive
NNc1nc2ccccc2c(=O)n1Cc1ccccc1	BCR signal inh inconclusive (no result: Gal4-VP16 FLuc, RORgamma inh)
CCOC(=O)C1CCN(C(=O)C(C)N(c2ccc(Oc3ccccc3)cc2)S(C)(=O)=O)CC1 (centres undefined)	Gal4-VP16 FLuc 20µM, uPA generation inconclusive
CC(C)C(=O)NC(=S)Nc1nnn(C)n1	Gal4-VP16 FLuc inconclusive, RORgamma inh 14µM
CN1CCN(CC(=O)N2CCn3c4c(c5cc(C6CCCCC6)ccc53)CCCC42)CC1 (centres undefined)	Gal4-VP16 FLuc inconclusive, RORgamma inh 2.24µM, BCR signal inh inconclusive
CCCCNC(=S)NNC(=O)c1sccc1C	RORgamma inh 1.4µM (no result: uPA generation)
CCOC(=O)CSc1nc2cc3c(cc2c(=O)n1CCCC(=O)NCc1ccc2c(c1)OCO2)OCO3	none (no result: a7 integrin act, Gal4-VP16 FLuc, RORgamma inh, uPA generation, Mito fusion yeast)
CCCCCCCCCCCCCCCC(=O)N[C@@H](COP(=O)(O)O)C(=O)O	none (no result: a7 integrin act, BCR signal inh, uPA generation, Mito fusion yeast)
COC(=O)C12CC3(CCC4C5C(C(OCc6ccccc6)C41)C52)OCCO3 (centres undefined)	none (no result: a7 integrin act, BCR signal inh, uPA generation, Mito fusion yeast)
COc1ccc(OC)c2sc(N(CCN(C)C)C(=O)/C=C/c3cccs3)nc12	Gal4-VP16 FLuc 10µM, RORgamma inh 15.8µM, BCR signal inh inconclusive
CCOc1ccc(NC(=O)CSc2nc3nc(C)cc(C)n3n2)cc1	Gal4-VP16 FLuc 11µM, RORgamma inh inconclusive
CC1CCCCC1NC(=S)Nc1cccc(S(=O)(=O)N(C)C)c1 (centres undefined)	RORgamma inh inconclusive
Cc1ccc(CCN=c2c([N+](=O)[O-])nn(-c3ccccc3)n2O)cc1	none
CC(=O)Nc1ccc(S(=O)(=O)NCCOc2ccc(Cl)cc2C)cc1	Gal4-VP16 FLuc 5.01µM, RORgamma inh inconclusive
CCN(CC)c1ccc(C(=O)NNC(=O)CCNC(=O)c2ccccc2)cc1	none (no result: Gal4-VP16 FLuc, RORgamma inh)
O=S(=O)(Nc1ccccc1N1CCCCC1)c1ccc(F)cc1F	none
CC(C)=CC(=O)N1CC[C@@H](N2CCN(c3ccccc3F)CC2)[C@H](O)C1	none
O=C1/C(=C\c2cccs2)CCC/C1=C/c1cccs1	none (no result: a7 integrin act, BCR signal inh, uPA generation, Mito fusion yeast)
O=C(Nc1ccc2[nH]ccc2c1)c1ccc(F)cc1	Gal4-VP16 FLuc inconclusive, RORgamma inh 11µM, BCR signal inh inconclusive, uPA generation 0.89µM
NC(=O)C1CCCN1C(=O)C(Cc1cnc[nH]1)NC(=O)C1CCC(=O)N1 (centres undefined)	none (no result: a7 integrin act, BCR signal inh, uPA generation, Mito fusion yeast)
O=C(NC(=S)Nc1nc(-c2ccc(Br)cc2)cs1)c1ccco1	RORgamma inh 2.8µM
C(=N\Nc1nc(-c2ccccn2)nc2ccccc12)/c1ccccc1	Gal4-VP16 FLuc 0.501µM, RORgamma inh 0.0891µM, BCR signal inh inconclusive (no result: a7 integrin act, uPA generation)
Cc1ccc(C(=O)/C=C\C(=O)c2ccc(C)cc2)cc1	Gal4-VP16 FLuc 10µM, BCR signal inh inconclusive
CCOC(=O)C1=C(N)N2C(=O)C(C)SC2=C(C(=O)OCC)C1c1ccccc1 (centres undefined)	Gal4-VP16 FLuc 13µM, RORgamma inh inconclusive
COc1ccc(/C=N/NC(=O)c2ccncc2)cc1[N+](=O)[O-]	none
O=C(NN=C1c2ccccc2-c2ccccc21)c1cccc(Br)c1	Gal4-VP16 FLuc 3.2µM, RORgamma inh 1.8µM, BCR signal inh inconclusive
COc1ccc(CNC(=O)CCC2N=C3c4ccccc4N=C(SCc4cccc(F)c4)N3C2=O)cc1 (centres undefined)	none (no result: a7 integrin act, Gal4-VP16 FLuc, RORgamma inh, uPA generation, Mito fusion yeast)
Cc1ccc(C(=O)N/N=C/c2ccc([N+](=O)[O-])s2)cc1	Gal4-VP16 FLuc 1.26µM, RORgamma inh 0.708µM
Cc1ccccc1NC(=S)NC(=O)CCc1ccccc1	none (no result: uPA generation)
CC/C(O)=C1\C(=O)CC(C)(C)CC1=Nc1ccccc1C	BCR signal inh inconclusive, Mito fusion yeast 11.2µM
C/C(Cl)=C\Cn1c(O)c(N=NC(N)=S)c2ccccc21	Gal4-VP16 FLuc 5µM, RORgamma inh 3.5µM, BCR signal inh inconclusive
CC(=O)c1cccc(NC(=O)c2cc3ccccn3n2)c1	Gal4-VP16 FLuc inconclusive, RORgamma inh 8.9µM, BCR signal inh inconclusive, uPA generation inconclusive
O=C(NC(=S)NCc1ccc(Cl)cc1Cl)c1ccco1	none (no result: Gal4-VP16 FLuc, RORgamma inh, Mito fusion yeast)
COc1ccc(NC(=O)c2nc[nH]c2C(=O)N[C@@H](C)c2ccccc2)cc1	Gal4-VP16 FLuc 8.91µM, RORgamma inh 6.31µM
CC(=O)Nc1sc(C)c(C)c1C(=O)OCC(=O)Nc1ccccc1	uPA generation inconclusive (no result: Gal4-VP16 FLuc, RORgamma inh)
O=C(N/N=C/c1ccnc2ccccc12)c1ccccc1O	BCR signal inh inconclusive

Compound activity from PubChem BioAssay.
